PubChem BioAssay (NCATS)
Records with an inconclusive call do not appear. Activity calls are given as the source filed them. Calls follow the shape of the dose curve; as a rule, active = well fitted curve in the direction sought with a large enough effect; inconclusive = small, poorly fitted or top-dose-only effect, or another doubt; inactive = no such curve, though single readings can be large; an effect the other way counts as inactive or inconclusive. Square brackets hold non-standard residues; d marks the D form. Peptide text beside a SMILES is read from it. Orn = NCCC[CH](N)C(=O)O

How the values were obtained:
[1] = target: Ubiquitin carboxyl-terminal hydrolase 1 (Homo sapiens) (UniProt O94782); assay: Inhibitors of USP1/UAF1: Pilot qHTS (AID 504865); also: nearly all actives have a fitted effect of over 35% in size; also: potency is read from the fitted curve at half-maximal effect
In short: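 1nM USP1/UAF1 + cpd, 15 min RT; start w/ Ub-Rho 150nM final; kinetic FL 480/540 nm, 6 reads q60 s. Buffer 50mM HEPES pH 7.8, 0.5mM EDTA, 1mM TCEP, 0.01% Tween-20, 0.1 mg/ml BSA.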

[2] = target: Luciferin 4-monooxygenase (Photinus pyralis) (UniProt P08659); assay: Biochemical firefly luciferase enzyme assay for NPC (AID 624030); also: nearly all actives have a fitted effect of over 70% in size; also: potency is read from the fitted curve at half-maximal effect
In short: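 Direct inhibition of firefly luciferase enzyme (10 nM final, 50 mM Tris Acetate) assessed by luminescence within 5 minutes. Percent activity scaled between DMSO and PTC124 positive control, with concentration-effect curves classified by fit quality and response.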

[3] = qHTS profiling for inhibitors of Plasmodium falciparum proliferation (AID 504749); also: potency is read from the fitted curve at half-maximal effect;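 as to activity, negative = inhibition: 0% = DMSO vehicle and full inhibition = artemisinin control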; as to all read-outs here: nearly all actives have a fitted effect of over 60% in size; details: P. falciparum in erythrocytes, SYBR Green DNA, 72 h; for activity, negative = inhibition: at 28.7 µM (top of the series)
In short: (§1)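 SYBR Green fluorescence of parasite DNA, read after lysis and overnight dark incubation, measured growth over 72 h in erythrocyte culture at 0.3% parasitemia and 2.5% hematocrit. Data normalised to DMSO and 0.29 uM artemisinin, with plate-drift correction.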

ATS189 = assay: as above; details: P. falciparum in erythrocytes, SYBR Green DNA, 72 h; series mostly up to 28.7 µM
In short: as §1

CP185 = assay: as above; details: P. falciparum in erythrocytes, SYBR Green DNA, 72 h; series mostly up to 28.7 µM
In short: as §1

CP201 = assay: as above; details: P. falciparum in erythrocytes, SYBR Green DNA, 72 h; series mostly up to 28.7 µM
In short: as §1

CP238 = assay: as above; details: P. falciparum in erythrocytes, SYBR Green DNA, 72 h; series mostly up to 28.7 µM
In short: as §1

CP252 = assay: as above; details: P. falciparum in erythrocytes, SYBR Green DNA, 72 h; series mostly up to 28.7 µM
In short: as §1

CP265 = assay: as above; details: P. falciparum in erythrocytes, SYBR Green DNA, 72 h; series mostly up to 28.7 µM
In short: as §1

CP286 = assay: as above; details: P. falciparum in erythrocytes, SYBR Green DNA, 72 h; series mostly up to 28.7 µM
In short: as §1

CP305 = assay: as above; details: P. falciparum in erythrocytes, SYBR Green DNA, 72 h; series mostly up to 28.7 µM
In short: as §1

CP325 = assay: as above; details: P. falciparum in erythrocytes, SYBR Green DNA, 72 h; series mostly up to 28.7 µM
In short: as §1

FAB9 = assay: as above; details: P. falciparum in erythrocytes, SYBR Green DNA, 72 h; series mostly up to 28.7 µM
In short: as §1

PC49 = assay: as above; details: P. falciparum in erythrocytes, SYBR Green DNA, 72 h; series mostly up to 28.7 µM
In short: as §1

[4] = target: Cytochrome P450 3A4 (Homo sapiens) (UniProt P08684); assay: qHTS Assay for Inhibitors and Substrates of Cytochrome P450 3A4 (AID 884); also: nearly all actives have a fitted effect of over 50% in size; also: potency is read from the fitted curve at half-maximal effect
In short: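 Luminescent readout of luciferin produced by CYP3A4 (20 nM) dealkylation of Luciferin-PPXE, 25 uM (its KM). NADPH-driven reaction ran 60 min at RT after 10 min compound preincubation; data scaled to 57 uM ketoconazole as 100% inhibition.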

[5] = target: DNA dC->dU-editing enzyme APOBEC-3G (Homo sapiens) (UniProt Q9HC16); assay: qHTS for inhibitors of Vif-A3G interactions: Validation (AID 588379); also: 0% is about no effect
In short: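 Yellow fluorescence (Ex 488, Em 500-530) of Vif-coexpressing HeLa A3G-eYFP cells, scanned by Acumen cytometer, reports blocked A3G degradation. Cells plated at 700/well overnight at 37 deg C before compound addition, then a further overnight compound incubation at 37 deg C.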

[6] = target: Cytochrome P450 3A4 (Homo sapiens) (UniProt P08684); assay: qHTS Assay for Activators of Cytochrome P450 3A4 (AID 885); also: nearly all actives have a fitted effect of over 65% in size
In short: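 Activators are scored by enhanced luminescence from CYP3A4 conversion of luciferin-PPXE (25uM, equal to KM) to luciferin, after 60 min at RT with an NADPH-regenerating system.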

[7] = Confirmation and Secondary Assay for Modulators of Hemoglobin Beta Chain Splicing at IVS2 654 locus (AID 910);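 also: HeLa cells stably carrying EGFP split by mutant beta-globin IVS2-654 intron; per-well total GFP intensity by laser scanning cytometry after 2-day treatment; % of control where 0% means no effect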
In short: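 Readout: per-well total peak green fluorescence (488 nm ex, 500–520 nm em) from objects 5–250 µm, reflecting correct splicing of an EGFP-654 reporter. Compounds were applied for 2 days at 37 °C to overnight-plated HeLa EGFP-654 cells; controls were DMSO and 500 nM IVS2-654 PNA.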

Sequence of Cytochrome P450 3A4 (Homo sapiens) (P08684 whole entry, looked up): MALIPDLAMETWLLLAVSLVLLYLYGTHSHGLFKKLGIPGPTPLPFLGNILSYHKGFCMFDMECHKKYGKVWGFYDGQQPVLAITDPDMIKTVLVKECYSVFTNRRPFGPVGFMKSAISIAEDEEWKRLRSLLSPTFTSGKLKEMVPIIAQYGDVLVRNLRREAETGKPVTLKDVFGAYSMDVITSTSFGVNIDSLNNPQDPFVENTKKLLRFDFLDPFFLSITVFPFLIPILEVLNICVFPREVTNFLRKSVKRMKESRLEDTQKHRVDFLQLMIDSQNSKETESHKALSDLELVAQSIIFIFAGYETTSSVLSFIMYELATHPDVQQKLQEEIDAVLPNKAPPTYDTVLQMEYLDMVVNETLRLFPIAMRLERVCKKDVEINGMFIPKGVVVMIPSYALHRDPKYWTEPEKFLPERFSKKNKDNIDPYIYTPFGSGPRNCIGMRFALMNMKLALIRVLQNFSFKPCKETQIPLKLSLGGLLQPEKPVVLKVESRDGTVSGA
Sequence of Ubiquitin carboxyl-terminal hydrolase 1 (Homo sapiens) (O94782 whole entry, looked up): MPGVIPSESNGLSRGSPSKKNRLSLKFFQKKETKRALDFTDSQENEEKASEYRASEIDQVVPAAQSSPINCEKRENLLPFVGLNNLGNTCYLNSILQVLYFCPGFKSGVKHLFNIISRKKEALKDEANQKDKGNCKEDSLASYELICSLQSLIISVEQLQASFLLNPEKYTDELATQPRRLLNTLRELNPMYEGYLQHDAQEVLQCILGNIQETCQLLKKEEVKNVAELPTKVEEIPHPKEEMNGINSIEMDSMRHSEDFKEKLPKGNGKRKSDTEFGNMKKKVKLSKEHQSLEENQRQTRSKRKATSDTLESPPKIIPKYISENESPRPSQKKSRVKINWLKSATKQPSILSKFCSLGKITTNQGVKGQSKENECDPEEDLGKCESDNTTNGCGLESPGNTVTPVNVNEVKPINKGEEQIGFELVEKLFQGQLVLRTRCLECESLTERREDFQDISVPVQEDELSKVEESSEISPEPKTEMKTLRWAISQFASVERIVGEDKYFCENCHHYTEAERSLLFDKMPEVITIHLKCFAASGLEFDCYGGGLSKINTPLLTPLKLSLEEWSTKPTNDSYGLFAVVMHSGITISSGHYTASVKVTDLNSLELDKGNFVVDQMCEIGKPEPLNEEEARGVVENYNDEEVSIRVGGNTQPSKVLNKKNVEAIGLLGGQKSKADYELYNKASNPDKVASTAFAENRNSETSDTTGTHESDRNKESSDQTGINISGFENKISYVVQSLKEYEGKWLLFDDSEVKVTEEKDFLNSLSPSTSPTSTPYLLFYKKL
Sequence of DNA dC->dU-editing enzyme APOBEC-3G (Homo sapiens) (Q9HC16 whole entry, looked up): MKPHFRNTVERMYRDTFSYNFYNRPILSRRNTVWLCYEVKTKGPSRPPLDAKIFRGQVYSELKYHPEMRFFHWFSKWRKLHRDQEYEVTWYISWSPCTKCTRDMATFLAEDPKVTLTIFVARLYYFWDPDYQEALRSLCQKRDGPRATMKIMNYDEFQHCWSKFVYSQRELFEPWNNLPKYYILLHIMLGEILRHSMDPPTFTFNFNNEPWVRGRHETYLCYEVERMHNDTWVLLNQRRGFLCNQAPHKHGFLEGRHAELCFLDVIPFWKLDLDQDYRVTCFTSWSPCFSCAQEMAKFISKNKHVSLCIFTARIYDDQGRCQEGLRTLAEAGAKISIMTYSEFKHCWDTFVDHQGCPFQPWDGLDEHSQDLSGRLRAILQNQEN
Sequence of Luciferin 4-monooxygenase (Photinus pyralis) (P08659 whole entry, looked up): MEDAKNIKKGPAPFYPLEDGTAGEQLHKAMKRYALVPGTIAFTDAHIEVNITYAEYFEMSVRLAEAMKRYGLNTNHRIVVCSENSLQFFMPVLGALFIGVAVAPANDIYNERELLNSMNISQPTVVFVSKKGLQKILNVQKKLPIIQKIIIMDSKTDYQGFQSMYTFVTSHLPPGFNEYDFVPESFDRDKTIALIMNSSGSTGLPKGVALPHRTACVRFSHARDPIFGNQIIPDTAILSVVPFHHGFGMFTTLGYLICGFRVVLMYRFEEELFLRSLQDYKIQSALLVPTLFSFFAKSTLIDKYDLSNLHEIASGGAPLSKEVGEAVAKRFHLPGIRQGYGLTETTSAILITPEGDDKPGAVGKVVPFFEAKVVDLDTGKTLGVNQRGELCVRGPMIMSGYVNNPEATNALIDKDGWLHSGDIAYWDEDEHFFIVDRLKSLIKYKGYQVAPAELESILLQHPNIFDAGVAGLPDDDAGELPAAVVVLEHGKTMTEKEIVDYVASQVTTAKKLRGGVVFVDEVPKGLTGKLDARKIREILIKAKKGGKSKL

CC(=O)OCC(=O)[C@@]1(O)CCC2C3CCC4=CC(=O)CC[C@]4(C)C3=CC[C@@]21C (some centres undefined)
inactive: Potency [1] | Potency [2] | activity, negative = inhibition ([3]; parasite line A) 11% | activity, negative = inhibition ([3]; parasite line B) 2.99% | Potency (ATS189) | Potency (CP185) | Potency (CP201) | Potency (CP238) | Potency (CP252) | Potency (CP265) | Potency (CP286) | Potency (CP305) | Potency (CP325) | Potency (FAB9) | Potency (PC49)

Nc1nc2c(c(=O)[nH]1)N=C(CNc1ccc(C(=O)NC(CCC(=O)O)C(=O)O)cc1)CN2 (centres undefined)
inactive: Potency [4] | Potency [1] | Potency [5]

O=C(/C=C/c1ccc(O)cc1)c1c(O)cc(O)cc1O
inactive: Potency [6] | Potency [1] | Potency [5]
active: Potency [4] 7940 nM

COc1cc2c(C)c3c4c(cc(OC)c(OC)c4c2cc1OC)CCN3C
active: Potency [4] 15800 nM | Potency [1] 25100 nM
inactive: Potency [6] | Potency [5]

O=C1/C(=C\c2cccs2)CCC/C1=C/c1cccs1
active: Potency [2] 5730 nM
inactive: activity, negative = inhibition ([3]; parasite line A) 0.948% | activity, negative = inhibition ([3]; parasite line B) 10.7% | Potency (ATS189) | Potency (CP185) | Potency (CP201) | Potency (CP238) | Potency (CP252) | Potency (CP265) | Potency (CP286) | Potency (CP305) | Potency (CP325) | Potency (FAB9) | Potency (PC49)

C=CC1=C(C(=O)O)N2C(=O)[C@@H](NC(=O)C(N=O)c3csc(N)n3)[C@H]2SC1 (some centres undefined)
inactive: Potency [1] | Potency [2] | activity, negative = inhibition ([3]; parasite line A) 6.56% | activity, negative = inhibition ([3]; parasite line B) 16.7% | Potency (ATS189) | Potency (CP185) | Potency (CP201) | Potency (CP238) | Potency (CP252) | Potency (CP265) | Potency (CP286) | Potency (CP305) | Potency (CP325) | Potency (FAB9) | Potency (PC49)

COc1ccc(/C=C/C(=O)c2cccs2)cc1OC
inactive: Potency [6] | Potency [1] | Potency [5]
active: Potency [4] 2510 nM

COc1cc(OC)c2c(c1)OC(c1ccccc1)CC2=O (centres undefined)
inactive: Potency [6] | Potency [1] | Potency [5]
active: Potency [4] 12600 nM

O=C(/C=C/c1ccc(O)cc1)c1cccs1
active: Potency [4] 1260 nM
inactive: Potency [6] | Potency [1] | Potency [5]

CC(C)CC1NC(=O)C(CCCN)NC(=O)C(C(C)C)NC(=O)C2CCCN2C(=O)C(Cc2ccccc2)NC(=O)C(CC(C)C)NC(=O)C(CCCN)NC(=O)C(C(C)C)NC(=O)C2CCCN2C(=O)C(Cc2ccccc2)NC1=O (centres undefined) (cyclo(FPV[Orn]LFPV[Orn]L); configuration not given here)
inactive: Potency [4] | outcome [7] | Potency [1] | Potency [2]
active: Potency ([3]; parasite line A) 1.3 nM | Potency ([3]; parasite line B) 1.3 nM | Potency (ATS189) 2.2 nM | Potency (CP185) 2.8 nM | Potency (CP201) 3.4 nM | Potency (CP238) 1.6 nM | Potency (CP252) 1.3 nM | Potency (CP265) 1.1 nM | Potency (CP286) 0.8 nM | Potency (CP305) 1.9 nM | Potency (CP325) 1.1 nM | Potency (FAB9) 10 nM | Potency (PC49) 7.1 nM

CCC(C)C1NC(=O)C(Cc2ccc(O)cc2)NC(=O)C(N)CSSCC(C(=O)N2CCCC2C(=O)NC(CC(C)C)C(=O)NCC(N)=O)NC(=O)C(CC(N)=O)NC(=O)C(CCC(N)=O)NC1=O (centres undefined)
inactive: Potency [2] | activity, negative = inhibition ([3]; parasite line A) 0.779% | activity, negative = inhibition ([3]; parasite line B) 4.79% | Potency (ATS189) | Potency (CP185) | Potency (CP201) | Potency (CP238) | Potency (CP252) | Potency (CP265) | Potency (CP286) | Potency (CP305) | Potency (CP325) | Potency (FAB9) | Potency (PC49)

NC(=O)CCC1NC(=O)C(Cc2ccccc2)NC(=O)C(Cc2ccc(O)cc2)NC(=O)CCSSCC(C(=O)N2CCCC2C(=O)NC(CCCN=C(N)N)C(=O)NCC(N)=O)NC(=O)C(CC(N)=O)NC1=O (centres undefined)
inactive: Potency [1] | Potency [2] | activity, negative = inhibition ([3]; parasite line A) 9.46% | activity, negative = inhibition ([3]; parasite line B) 7.06% | Potency (ATS189) | Potency (CP185) | Potency (CP201) | Potency (CP238) | Potency (CP252) | Potency (CP265) | Potency (CP286) | Potency (CP305) | Potency (CP325) | Potency (FAB9) | Potency (PC49)

C[C@H]1[C@H]2CC[C@H]3C4CC=C5C[C@@H](N(C)C)CC[C@]5(C)C4CC[C@]23CN1C (some centres undefined)
inactive: Potency [4] | Potency [1] | Potency [5]

CC1(C)C(/C=C/C=C/C=C/C=C2\N(CCCCS(=O)(=O)O)c3ccc4ccccc4c3C2(C)C)=[N+](CCCCS(=O)(=O)[O-])c2ccc3ccccc3c21
inactive: activity, negative = inhibition ([3]; parasite line A) 2.34% | activity, negative = inhibition ([3]; parasite line B) 4.13% | Potency (ATS189) | Potency (CP185) | Potency (CP201) | Potency (CP238) | Potency (CP252) | Potency (CP265) | Potency (CP286) | Potency (CP305) | Potency (CP325) | Potency (FAB9) | Potency (PC49)
active: Potency [1] 31600 nM | Potency [2] 28700 nM

COc1ccc(-c2nc3ccc(C4=C(C)CC(=O)NN4)cc3[nH]2)cc1
active: Potency [2] 12800 nM
inactive: activity, negative = inhibition ([3]; parasite line B) -13% | Potency (ATS189) | Potency (CP185) | Potency (CP201) | Potency (CP238) | Potency (CP252) | Potency (CP265) | Potency (CP286) | Potency (CP305) | Potency (CP325) | Potency (FAB9) | Potency (PC49)
